Assay results published in PubChem BioAssay AID504451 (NMMLSC, 2011).
Among all 2,000 compounds or so, about 80 (4%) were called active.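 The calls were made as follows: active = aptamer displacement above 40%, near three times the noise of non-fluorescent compounds, on plates passing quality checks; inactive = the rest.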 Only a sample is shown.

Biological target: Beta-adrenergic receptor kinase 1 (Homo sapiens) (UniProt P25098)
Test: RNA aptamer-GRK2 binding blockers – biochemical, cherry pick 1, bead flow cytometry, confirmation (AID 504451);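 also: negative values mostly reflect intrinsic compound fluorescence rather than true enhancement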
Details: bead-bound GRK2, FAM-aptamer displacement, at 10 µM, active compounds read high

Beta-adrenergic receptor kinase 1 (Homo sapiens), sequence (P25098 whole entry, looked up): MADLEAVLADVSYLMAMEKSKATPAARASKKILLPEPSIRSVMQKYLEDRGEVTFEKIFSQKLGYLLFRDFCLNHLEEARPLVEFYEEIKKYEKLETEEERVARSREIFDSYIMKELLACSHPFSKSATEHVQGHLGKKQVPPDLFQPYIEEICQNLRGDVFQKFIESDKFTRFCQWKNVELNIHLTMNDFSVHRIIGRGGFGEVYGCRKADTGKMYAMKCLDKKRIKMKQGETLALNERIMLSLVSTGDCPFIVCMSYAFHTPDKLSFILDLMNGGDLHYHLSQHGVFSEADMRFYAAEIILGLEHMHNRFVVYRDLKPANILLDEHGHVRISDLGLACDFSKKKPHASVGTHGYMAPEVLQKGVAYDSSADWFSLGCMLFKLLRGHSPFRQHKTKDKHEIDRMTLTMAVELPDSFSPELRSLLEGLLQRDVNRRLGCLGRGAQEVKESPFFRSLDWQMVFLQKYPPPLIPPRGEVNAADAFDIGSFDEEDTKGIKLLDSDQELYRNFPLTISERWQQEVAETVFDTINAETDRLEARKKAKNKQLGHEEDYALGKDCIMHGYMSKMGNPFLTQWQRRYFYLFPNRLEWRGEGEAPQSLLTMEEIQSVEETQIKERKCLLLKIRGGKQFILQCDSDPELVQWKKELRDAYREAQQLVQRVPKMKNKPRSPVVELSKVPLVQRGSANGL

Aptamer displacement, inactive:
COCCn1c(C)cc(C(=O)CN2c3cccc4cccc(c34)S2(=O)=O)c1C 5.59%
CCN1C(=O)[C@H]2[C@@H](c3ccc(-c4ccc(OC)cc4)cc3)N[C@@](Cc3ccccc3)(C(=O)OC)[C@H]2C1=O -7.18%
O=C(O)c1ccc2c(c1)C(=O)N(c1ccc(/C=C/C(=O)c3ccccc3)cc1)C2=O 0.79%
Cc1cc(C(=O)NC2CCN(Cc3ccccc3)CC2)n[nH]1 -6.63%
Cn1c(=O)c2c(nc(N3CCOCC3)n2CCNC2=NCCC2)n(C)c1=O 5.84%
Cc1nn(Cc2ccc(F)cc2)c(C)c1NC(=O)c1noc2c1CCc1ccccc1-2 12.1%
COc1ccc(Nc2cc(Sc3ccc(OC)cc3)ncn2)cc1 -1.93%
CN(Cc1ccccc1)C(=O)c1cccc(C(=O)N(C)Cc2ccccc2)c1 -0.51%
O=C1C2N=NN(CC(=O)N3N=C(c4cccc5ccccc45)CC3c3ccccc3)C2C(=O)N1c1ccccc1 (centres undefined) 0.13%
COc1ccc(-n2nc(C(=O)NCC(=O)N3CCCCCC3)c3ccccc3c2=O)cc1Cl -1.64%
CC(=O)c1ccc(OCC(O)CN2CCN(S(=O)(=O)c3cccc(Br)c3)CC2)cc1 (centres undefined) -3.98%
COC(=O)N/N=C/c1ccc(/C=N/NC(=O)OC)cc1 -0.84%
C/C(=N\Nc1nc2ccccc2[nH]1)c1cccs1 -0.6%
Cc1ccc(C(CNC(=O)Nc2cccc(C)c2)N2CCN(C)CC2)cc1 (centres undefined) -1.91%
COc1cccc(CN(C)CC(=O)Nc2sc3c(c2C#N)CCC3)c1 -0.98%
COc1ccccc1NC(=O)CSc1nc2sc3c(c2c(=O)n1-c1ccccc1)CCN(C)C3 1.27%
O=C(CCNC(=O)c1ccccc1)NN=Cc1ccc(Br)o1 8.12%
COc1ccc(NC(=O)CN(C)C(=O)c2cc(-c3ccc(C)o3)nc3ccccc23)cc1 1.02%
OC(CN=c1sc2ccccc2n1CC(O)COc1ccccc1)COc1ccccc1 (centres undefined) 1.11%
CCOC(=O)c1sc2nc(CSc3ccccc3)[nH]c(=O)c2c1C -0.46%
O=C(CCS(=O)(=O)c1ccc(Br)cc1)NCCc1ccc(Cl)cc1 28%
CCOCCCNC(=O)C(NC(=O)CNC(=O)c1ccccc1)c1ccc(OC)cc1 (centres undefined) -2.56%
O=C(c1cnn(-c2ccc(Cl)cc2)c1)c1ccccc1O 0.64%
COc1ccc(Cl)cc1NC(=O)CCS(=O)(=O)c1cc2c(cc1C)NC(=O)CO2 1.91%
